# Screens as filed in PubChem.
# Hits are enriched below; roughly 6.6% of the tested compounds scored in any of these assays.
# HepG2 viability – qHTS for Inhibitors of TGF-b: Cytotox Counterscreen | HepG2 CAGA-GFP viability, ATP luminescence, 18 h | Potency, µM (series often up to 46.1 µM), actives largely listed as cytotoxic | 0.76% of 410,000 active
#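 HepG2 CAGA-GFP cells (1000/well, DMEM with 1% FBS) received compound, then TGF-beta at 500 pg/mL final, and were incubated 18 hours at 37 degrees C. Viability was read by CellTiter-Glo luminescence. Media-only wells were set as complete cell-killing and DMSO as no toxicity.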
# HT1080 IDH1KD tx – qHTS for induction of synthetic lethality in tumor cells producing 2HG: qHTS for the HT-1080-IDH1KD cell line. 2% of 360,000 active. Potency, µM (titrated, usually from 46.1 µM), actives largely listed as cytotoxic. AID 686971, 2013. HT-1080 IDH1 knockdown viability, ATP luminescence, 48 h
#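 In this qHTS, HT-1080 cells depleted of IDH1 are exposed for 48 h at 37 °C to compound titrations. Toxicity is scored from CellTiter-Glo luminescence, with DMSO as full viability and medium alone as none.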
# KB-3-1 cytotox – qHTS assay for MDR1-selective chemotherapeutics: Primary screen using the parental adenocarcinoma cell KB-3-1; KB-3-1 viability, CellTiter-Glo ATP luminescence, 72 h; Potency, µM (series often up to 46.1 µM), usual class: cytotoxic; 1.4% of 400,000 active; AID 1347075, 2019; further: nearly all actives have a fitted effect of over 60% in size
#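 Viability of parental KB-3-1 cells, measured by CellTiter-Glo luminescence, followed a 72 h incubation at 37 °C with pinned compounds in phenol-red-free DMEM containing 10% FBS.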
# KB-V1 cytotox – qHTS assay for MDR1-selective chemotherapeutics: Primary screen using the drug-selected MDR subline cells KB-V1. KB-V1 MDR cells viability, CellTiter-Glo, 72 h. Potency, µM (series often up to 46.1 µM), most hits filed as cytotoxic. 3.4% of 400,000 active; further: nearly all actives have a fitted effect of over 60% in size
#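 Cytotoxicity via CellTiter-Glo luminescence after 72 h compound exposure at 37 degrees C. Cells: drug-selected KB-V1 line, DMEM phenol-red free plus 10% FBS. Compounds tested at multiple concentrations; normalized data fitted to concentration-effect curves.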
# HT1080-NT tox – qHTS for induction of synthetic lethality in tumor cells producing 2HG: qHTS for the HT-1080-NT fibrosarcoma cell line; HT-1080-NT fibrosarcoma viability, CellTiter-Glo ATP luminescence, 48 h; AID 686970, 2013; 1.6% of 360,000 active; Potency, µM (titrated, usually from 46.1 µM), usual class: cytotoxic;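 further: NT is the 2HG producing partner of a matched IDH1 knockdown line; nearly all actives have a fitted effect of over 55% in size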
#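 Read-out is CellTiter-Glo luminescence after 10 minutes at room temperature, following 48 hours' compound treatment of HT-1080-NT cells (750 cells/well, RPMI, 5% FBS, 37 degrees C).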
# TGFb inhibitor – qHTS for Inhibitors of TGF-b; AID 588855, 2011; Potency, µM (titrated, usually from 46.1 µM), hits mostly inhibitors; 1.2% of 410,000 active; HepG2 CAGA-GFP TGF-b/SMAD3 reporter, GFP fluorescence, 18 h; TGF-beta stimulated, 500 pg/mL final; further: nearly all actives have a fitted effect of over 65% in size
#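 Inhibition was scored as loss of TGF-beta-induced (500 pg/mL final, 18 hours, 37 degrees C) GFP in HEPG2 cells carrying a CAGA-GFP reporter, in DMEM with 1% FBS. Well GFP was summed per cell; Activity was normalised to unstimulated and stimulated DMSO wells, then concentration-response fitting.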
# Numbers stand for hits; i = inactive; ? = inconclusive; nt = not tested or not shown. The call rests on the fitted dose curve; in most records, active means well fitted curve in the direction sought with a large enough effect; inconclusive means small, poorly fitted or top-dose-only effect, or another doubt; inactive means no such curve, though single readings can be large; an effect the other way counts as inactive or inconclusive.
SMILES,HepG2 viability,HT1080 IDH1KD tx,KB-3-1 cytotox,KB-V1 cytotox,HT1080-NT tox,TGFb inhibitor
CCOC(=O)c1c(C)[nH]c(C)c1S(=O)(=O)N(C)CC(=O)N1CCN(c2cccc(Cl)c2)CC1,i,nt,i,?,nt,?
O=C(Nc1cccc2ncccc12)c1cc([N+](=O)[O-])ccc1Cl,i,i,18.4µM,?,?,i
Cc1ccc(NC(=O)CN(C)S(=O)(=O)c2cccs2)cc1F,i,i,?,15µM,i,i
CCOC(=O)C1CCCN(C(=O)Cn2c(=O)cc(C)c3c(C)nn(C)c32)C1 (stereo not given),i,nt,i,i,nt,?
COc1ccc(C)cc1NC(=O)c1nnn(Cc2cccc(F)c2)c1N,i,4.11µM,?,i,?,i
Cc1ccc(-n2ncc3c(=O)n(Cc4cccnc4)cnc32)cc1,i,i,18µM,12µM,i,?
COc1ccc(OC)c(-c2cc(C(=O)NCCCn3ccnc3)no2)c1,i,i,i,i,i,i
CC1CCCCN1C(=O)CSc1ccc(-c2ccc(F)cc2)nn1 (stereo not given),i,i,i,12µM,i,i
CN(C)S(=O)(=O)c1cccc(NC(=S)NC23CC4CC(CC(C4)C2)C3)c1,i,i,i,i,?,?
COCCCNC(=S)N(Cc1ccccc1)Cc1ccccc1,i,i,i,18.4µM,i,i
CCc1nc2ccc(C(=O)Nc3cc(-c4ccccc4)ccc3OC)cn2c1N(CCN(C)C)CC1CC1,i,18.4µM,?,?,?,?
CCOc1ccc(Sc2cc(C(=O)NCCCOC)c3ccccc3n2)cc1,i,nt,nt,nt,nt,i
ClC(Cl)c1nnc(-c2ccccc2)c(-c2c[nH]c3ccccc23)n1,i,i,i,?,i,12.6µM
Cc1ccc(F)cc1NC(=O)CSc1nc(-c2cccs2)cc(C(F)(F)F)n1,i,nt,i,i,nt,i
COc1cc(/C=C2/NC(=O)N(Cc3ccccc3F)C2=O)cc(OC)c1OC,i,i,i,0.18µM,i,i
CCn1c(C(=O)N2CCCC(C(=O)NCCCOC)C2)cc2sccc21 (stereo not given),i,nt,i,i,nt,i
c1coc(-c2nc3cc4ccccc4cc3nc2-c2ccco2)c1,i,nt,nt,nt,nt,?
COCCCNC(=O)CNC(=S)N(Cc1ccccc1)Cc1cccnc1,i,i,i,i,i,i
COc1cc(C2C=C(C(=O)O)Nc3ncnn32)ccc1O (stereo not given),i,nt,i,?,nt,i
COC(=O)c1c(NC(=O)/C=C/c2ccc(OC)c(OC)c2)sc2c1CCC2,i,nt,nt,nt,nt,i
Cc1ccc(S(=O)(=O)N(CC(=O)NCc2ccncc2)Cc2ccccc2F)cc1,i,i,i,?,i,i
COc1ccc(C)cc1NS(=O)(=O)c1ccc(-c2cnc(C3CC3)o2)cc1,i,0.0073µM,0.206µM,?,?,3.55µM
CCN(C(=O)CN(C)S(=O)(=O)c1ccc2c(c1)c(=O)n(C)c(=O)n2C)c1ccc(OC)cc1,i,nt,i,i,nt,i
CCOC(=O)C1CCN(C(=O)Cn2cccc2C(=O)c2ccccc2)CC1,i,i,i,20.6µM,i,i
CC(=O)c1ccc(OCCCN2CCCCC2)cc1,i,i,i,?,i,i
COC(=O)c1cccc(S(=O)(=O)N2CCC(C)CC2)c1,i,i,i,20.6µM,i,i
Cc1ccc2cccc(NC(=O)c3cccc4c(Cl)cccc34)c2n1,i,nt,?,i,nt,i
O=c1cc(-c2ccccc2[N+](=O)[O-])oc2ccccc12,i,12µM,i,15µM,?,i
COC(=O)[C@H](Cc1ccccc1)NC(=O)N1CCCCCC1,i,i,i,?,i,i
CC(=O)Nc1cccc(-c2ccnc3c2CC(C(=O)NCc2ccc(N4CCN(C)CC4)cc2)O3)c1 (stereo not given),i,i,i,i,i,i
